We go through 22 compounds from PubChem BioAssay (NCATS).

Structures are written as SMILES. “And” between values parts separate entries of the source, which are not always exact repeats. Equal values may be shown once. Inconclusive results are not listed. A number with no mark means an inactive call. The source made the active and inactive calls. Calls follow the shape of the dose curve; as a rule, active = well fitted curve in the direction sought with a large enough effect; inconclusive = small, poorly fitted or top-dose-only effect, or another doubt; inactive = no such curve, though single readings can be large; an effect the other way counts as inactive or inconclusive.

Assay [1] deals with Cellular tumor antigen p53 (Homo sapiens) (UniProt P04637). The experiment in a line: Primary qHTS for small molecule compounds that upregulate eGFP-tagged delta133p53alpha (in N-terminal) cells. (AID 2060322). Also: nearly all actives have a fitted effect of over 75% in size. Also: potency is read from the fitted curve at half-maximal effect.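 As to activation: series mostly up to about 56 µM; 0% = DMSO vehicle and 100% = reference activator.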 The note with it: NCI-H358 eGFP-delta133p53alpha fluorescence, 24 h; activation: stronger effect = higher value. In outline:
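NCI-H358 cells pre-induced 24 h with 10 ng/ml doxycycline to express N-terminal eGFP-delta133p53alpha, then dosed 24 h at 37C without doxycycline; fixed, Hoechst-stained, GFP intensity by laser scanning cytometry, normalized to DMSO (0%) and 57.5 uM 5-azacytidine (100%).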

In assay [2] the target is Aldehyde dehydrogenase, mitochondrial (Homo sapiens) (UniProt P05091). The assay can be described thus: qHTS for Inhibitors of the Aldehyde Dehydrogenase Family (ALDH2) Primary screen (AID 2061308).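 Also: plate controls were vehicle for no effect and reference inhibitor for full effect; nearly all actives have a fitted effect of over 55% in size.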 A general note: Quantitative high-throughput screening tests each substance at several concentrations.
The target in assay [3] is Retinaldehyde dehydrogenase 3 (Homo sapiens) (UniProt P47895). The experiment in a line: qHTS for Inhibitors of the Aldehyde Dehydrogenase Family (ALDH1A3) Primary screen (AID 2061315).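 Also: plate controls were DMSO vehicle for no effect and reference inhibitor for full effect.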

Chain of Cellular tumor antigen p53 (Homo sapiens) (P04637 whole entry, looked up): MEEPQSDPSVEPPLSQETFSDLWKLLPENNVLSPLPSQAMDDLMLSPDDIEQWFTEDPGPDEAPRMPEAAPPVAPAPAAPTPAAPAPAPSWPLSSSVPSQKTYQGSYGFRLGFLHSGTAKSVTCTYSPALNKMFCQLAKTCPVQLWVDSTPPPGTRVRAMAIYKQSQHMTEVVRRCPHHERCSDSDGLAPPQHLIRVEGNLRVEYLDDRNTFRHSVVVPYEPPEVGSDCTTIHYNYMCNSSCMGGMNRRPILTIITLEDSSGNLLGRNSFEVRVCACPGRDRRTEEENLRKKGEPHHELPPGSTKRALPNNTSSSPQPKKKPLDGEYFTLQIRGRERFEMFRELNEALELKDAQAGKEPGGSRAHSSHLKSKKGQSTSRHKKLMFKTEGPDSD

`C=C(C)C1CCC2(C(=O)OC3OC(COC4OC(CO)C(O)C(O)C4O)C(OC4OC(C)C(O)C(O)C4O)C(O)C3O)CCC3(C(=O)O)C(CCC4C5(C)CCC(=O)C(C)(C)C5CCC43C)C12` (stereo unspecified): the activation in assay [1] was -8.4%. In addition, the Potency result in assay [2] and in assay [3] was “inactive” throughout.

Regarding `C/C=C/C1OC2=C(C(=O)OC2(C)O)C(O)C1O` (stereo unspecified), the activation in assay [1] was 28.2%. The Potency entry in assay [2] and in assay [3] was “inactive” in each case.

In the case of `O=C(CCCCc1ccc2ccccc2c1)C(F)(F)F`, the activation in assay [1] was 4.33%. Besides, the Potency entry in assay [2] and in assay [3] was “inactive” each time.

Take `CNC(C)C(=O)NC(C(=O)N1CCCC1C(=O)Nc1cccc2ncccc12)C(C)C` (stereo unspecified): the activation in assay [1] is -21%. In addition, the Potency entry in assay [2] and in assay [3] was “inactive” throughout.

For `C=CC(C)(C)C12Nc3c(ccc4c3OC(C)(C)C=C4)C1(O)CC1C(=O)N3CCCC3C(=O)N12` (stereo unspecified), in assay [1], the activation is -0.763%. Besides, the Potency entry in assay [2] and in assay [3] was “inactive” throughout.

In the case of `CCn1nnnc1NCc1ccc(C(C)C)cc1`, the activation in assay [1] is 3%. Moreover, the Potency result in assay [2] and in assay [3] was “inactive” in each case.

On to `O=C1Nc2ccccc2C(O)(c2ccccc2)C1O` (stereo unspecified), for which the activation in assay [1] was 0.763%. Besides, the Potency result in assay [2] and in assay [3] was “inactive” in each case.

Take `OC[C@H]1O[C@@H](OCc2ccccc2)[C@H](O[C@@H]2OC[C@@H](O)[C@H](O)[C@H]2O)[C@@H](O)[C@@H]1O`: in assay [1], the activation is -14.3%. For the same compound, the Potency result in assay [2] and in assay [3] was “inactive” in each case.

On to `CC(C)c1cc(-c2ccc(F)c3ccccc23)nc(N)n1`, for which, in assay [1], the activation is -13.4%. Moreover, the Potency entry in assay [2] and in assay [3] was “inactive” in each case.

Regarding `O=C(/C=C/c1ccc(O)cc1)OC[C@@]1(O)C=C[C@@H]2C(C(=O)O)=CO[C@@H](O[C@@H]3O[C@H](CO)[C@@H](O)[C@H](O)[C@H]3O)[C@@H]21`, the activation in assay [1] is -4.46%. Also, the Potency entry in assay [2] and in assay [3] was “inactive” throughout.

On to `C=C1[C@H](OC(C)=O)[C@H]2[C@@H](OC(C)=O)[C@](C)(OC(C)=O)C[C@]2(OC(C)=O)C(=O)[C@H](C)/C=C/C(C)(C)C(=O)[C@H](OC(=O)C(C)C)[C@H]1OC(C)=O`, for which the activation in assay [1] is 2.29%. Besides, the Potency entry in assay [2] and in assay [3] was “inactive” throughout.

As to `O=C(c1ccc(F)cc1)N1CCCC(c2nc(-c3ccc(F)cc3)no2)C1` (stereo unspecified), in assay [1], the activation is -1.91%. For the same compound, the Potency entry in assay [2] and in assay [3] was “inactive” each time.

Regarding `CC(C)(O)C(O)C(=O)OCc1ccc(O[C@@H]2O[C@H](CO)[C@@H](O)[C@H](O)[C@H]2O)cc1` (stereo partly specified), the activation in assay [1] was 8.4%. Besides, the Potency result in assay [2] and in assay [3] was “inactive” in each case.

Regarding `C[C@@H]1O[C@@H](OC(=O)Cc2ccccc2)[C@H](O)[C@H](O)[C@H]1O`, the activation in assay [1] is 17%. Moreover, the Potency entry in assay [2] and in assay [3] was “inactive” in each case.

For the compound `O=C1CC[C@H](C(=O)N2CCCCC2)N1`, in assay [1], the activation is -6.33%. Also, the Potency entry in assay [2] and in assay [3] was “inactive” throughout.

In the case of `CCCN(CCc1ccsc1)C1CCc2c(O)cccc2C1` (stereo unspecified), the activation in assay [1] was 2.68%. The Potency result in assay [2] and in assay [3] was “inactive” throughout.

Regarding `c1cc(-c2cc(C3CCNCC3)[nH]n2)ccn1`, the activation in assay [1] is 1.79%. Also, the Potency entry in assay [2] and in assay [3] was “inactive” in each case.

For the compound `COc1ccc(CN2CCN(C(c3ccc(F)cc3)c3ccc(F)cc3)CC2)c(OC)c1OC`, the activation in assay [1] was -1.69% and -6.68%. The Potency result in assay [2] and in assay [3] was “inactive” each time.

Turning to `CNCCN1CCC(c2cc(CN(C)C(=O)c3cccc(Oc4ccccc4)c3)ccn2)CC1`, the activation in assay [1] was -4.33%. Also, the Potency result in assay [2] and in assay [3] was “inactive” in each case.

On to `C=C(C(=O)O[C@H]1C/C(C)=C/CC/C(CO)=C/[C@H]2OC(=O)C(=C)[C@H]12)C(O)CO` (stereo partly specified), for which the Potency in assay [1] is 18.6 µM (active). Besides, the Potency result in assay [2] and in assay [3] was “inactive” in each case.

Take `CC12CCC(=O)C=C1C(O)CC1C2C(O)CC2(C)C1CC[C@]2(O)C(=O)CO` (stereo partly specified): the activation in assay [1] was 5.67%. For the same compound, the Potency entry in assay [2] and in assay [3] was “inactive” each time.

As for `CCC(C)C(=O)O[C@H]1[C@@H](OC(=O)c2ccoc2)C[C@](C)(O)[C@]23OC(C)(C)[C@H](C[C@H](OC(=O)c4ccoc4)[C@]12COC(C)=O)[C@H]3OC(C)=O` (stereo partly specified), in assay [1], the activation is 17.6%. Besides, the Potency entry in assay [2] and in assay [3] was “inactive” throughout.
